Test results taken from PubChem BioAssay (Tox21).
“And” between values parts separate entries of the source, which are not always exact repeats. Equal values may be shown once. Inconclusive results are not listed. Where a call stands in place of a potency, no number is given. Some compounds were tested as several samples or in several runs, with calls that do not always agree. The source made the active and inactive calls. Calls come from the whole dose curve; as a rule, active = well fitted activation curve with a large enough effect in the repeat runs; inconclusive = weak or mixed curves; inactive = no such curve, though single readings can be large or run the other way.

These molecules were tested against Nuclear receptor subfamily 1 group I member 2 (Homo sapiens) (UniProt O75469) (assay: Human pregnane X receptor (PXR) small molecule agonists, qHTS assay (AID 1346982; note: nearly all actives have a fitted effect of over 35% in size)). Details: PXR-Luc HepG2, CYP3A4 luciferase reporter, 24 h; series mostly up to 92.4 µM; activation: at the top concentration.
Description: National Center for Advancing Translational Sciences [NCATS]
NIH Chemical Genomics Center [NCGC]
U.S. Environmental Protection Agency [EPA]
National Institutes of Environmental Health Sciences [NIEHS]
National Toxicology Program [NTP]
The human pregnane X receptor (hPXR) regulates the expression of several drug metabolizing enzymes and induction of these proteins is a major mechanism for developing drug resistance in cancer. One such key enzyme catalyzing the drug metabolism is cytochrome P450 3A4 (CYP3A4). Changes in CYP3A4 expression affect drug metabolism, thereby reducing the therapeutic efficacy and altering toxicological response to a drug and which finally causes adverse drug interaction. To screen Tox21 libraries for compounds that activate hPXR-mediated CYP3A4 gene expression, PXR-Luc HepG2 cells were used.
PXR-Luc HepG2 cells were dispensed at 2,000 per well in 5uL of assay medium containing 5% charcoal-stripped FBS into white solid bottom 1536-well plates (Corning Life Sciences, Corning, NY) using a Multidrop Combi (Thermo Scientific, Waltham, MA) dispenser. The assay plates were incubated at 37 C and 5% CO2 for 5hr, and then 23nL of compounds dissolved in DMSO and positive control were transferred using a Pintool station (Wako, San Diego, CA). The assay plates were incubated at 37C and 5% CO2 for 24hr. For luciferase read, 4uL of ONE-Glo reagent (Promega Corporation, Madison, WI) was added to each well of the assay plates using Flying Reagent Dispenser (FRD, Aurora Discovery, San Diego, CA) and incubated the assay plates at room temperature for 30min. The luminescence signal was quantified using a ViewLux plate reader (Perkin Elmer, Shelton, CT).
Potency is the fitted concentration of half-maximal effect.

Nuclear receptor subfamily 1 group I member 2 (Homo sapiens), sequence (O75469 whole entry, looked up): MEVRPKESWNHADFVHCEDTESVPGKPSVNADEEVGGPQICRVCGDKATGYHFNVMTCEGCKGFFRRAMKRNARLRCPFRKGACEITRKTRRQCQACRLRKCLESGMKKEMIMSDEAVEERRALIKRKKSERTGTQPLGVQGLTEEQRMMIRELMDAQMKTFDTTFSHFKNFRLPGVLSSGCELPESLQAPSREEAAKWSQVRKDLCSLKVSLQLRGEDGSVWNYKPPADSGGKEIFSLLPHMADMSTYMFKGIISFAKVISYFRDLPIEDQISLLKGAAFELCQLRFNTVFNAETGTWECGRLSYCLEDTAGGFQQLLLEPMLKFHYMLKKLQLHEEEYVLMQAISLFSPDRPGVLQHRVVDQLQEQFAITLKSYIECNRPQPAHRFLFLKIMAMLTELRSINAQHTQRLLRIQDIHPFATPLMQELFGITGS

Structure (SMILES)	Potency	activation
CC(C)(CO)COC(=O)C(C)(C)CO	inactive	
O=C(Oc1ccccc1)c1ccc(O)cc1	inactive	
CCCCC/C=C\C/C=C\CCCCCCCC(=O)OC	67.8 µM (active) and 61.1 µM (active)	
CCCCCCC(C)(C)S	30.9 µM (active) and inactive	
CCOC(=O)/C=C\C(=O)OCC	inactive	
O=S(=O)(Oc1ccc(Cl)cc1Cl)c1ccccc1	49.4 µM (active) and 54.5 µM (active)	
O=[N+]([O-])c1cc(N(CCO)CCO)ccc1NCCO	inactive	
C=C(C)C(=O)OCCCCCC	inactive	
CCCCCCCCCC(=O)O	inactive	
Cc1cc(O)cc(C)c1Cl	inactive	
CC1=C(CC(=O)O)c2cc(F)ccc2/C1=C\c1ccc(S(C)=O)cc1 (stereo not given)	21.7 µM (active) and inactive	
CC(=O)Nc1ccc(C(=O)O)cc1	inactive	
O=C(c1ccc(O)cc1)c1ccc(O)cc1O	61.8 µM (active) and 48.6 µM (active)	
C=C(C)C(=O)OCCCCCCCCCCCC	inactive	
Nc1c(S(=O)(=O)O)cc(Br)c2c1C(=O)c1ccccc1C2=O	inactive and 48.6 µM (active)	
Cc1ccc(N)c(S(=O)(=O)O)c1	inactive	
CCCCOCCOCCOC(=O)CCCCC(=O)OCCOCCOCCCC	inactive	
Cc1cc(=O)[nH]c(C(C)C)n1	inactive	
O=C1CCCCC1	inactive	
CC(C)(C)C(=O)C1C(=O)c2ccccc2C1=O	60.5 µM (active) and inactive	

Structure (SMILES)	Potency	activation
Clc1ccc(Cl)c(Cl)c1Cl	inactive	
C=C(C)C(=O)OCC(CC)(COC(=O)C(=C)C)COC(=O)C(=C)C	inactive	
c1ccc2ccccc2c1	inactive	
O=[N+]([O-])C(CO)(CO)CO	1.35 µM (active) and inactive	
CC1COc2ccccc2N1C(=O)C(Cl)Cl (stereo not given)	61 µM (active) and 54.4 µM (active)	
Cc1ccc(C(=O)O)o1	inactive	
COCC(=O)O	inactive	
CCc1ccc(O)cc1	inactive	
CCCCCCCCCCCCOCC1CO1 (stereo not given)		27.4% (inactive)
ClC1=C(Cl)C(Cl)(Cl)C(Cl)=C1Cl	inactive	
O=C(O)c1ccc([N+](=O)[O-])cc1	inactive	
CC1Cc2ccccc2N1NC(=O)c1ccc(Cl)c(S(N)(=O)=O)c1 (stereo not given)	30.6 µM (active) and 9.44 µM (active)	
CCOC(=O)C1OC1c1ccccc1 (stereo not given)	inactive	
C=C1CC[C@H](O)CC1=C/C=C1\CCC[C@]2(C)[C@@H]([C@H](C)/C=C/[C@H](C)C(C)C)CC[C@@H]12	34.1 µM (active) and 30.6 µM (active)	
Cc1ccc(C)c(C)c1		-0.576% (inactive)
O=C(c1cc(O)c(O)c(O)c1)c1ccc(O)c(O)c1O	inactive	
CCCCCCCCCCC=CC1CC(=O)OC1=O (stereo not given)	inactive	
COCC(C)O (stereo not given)	inactive	
NCCNCCNCCNCCN	inactive	
CCCCNC(N)=O		5.76% (inactive)
